# PubChem BioAssay
# Activity calls are given as the source filed them. Cut-off read from the data, not from the text of the source, unless noted: active = nuclear beta-catenin stimulation mostly above about 4.2% (no sharp cut-off); inactive = mostly below about 10%.
# Assays:
# [1] = Wnt pathway potentiators raising nuclear beta-catenin – imaging, WNT3A-conditioned medium, mouse C2C12, NPC library, primary screen (AID 1117326); conditions: stronger effect = higher value; note: reference of the scale not given here
# [2] = stimulators of insulin release from INS-1E, primary screen, cell-based, 5 mM glucose, NPC library (AID 1117329;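 active = compound raises insulin release from rat beta cells at 5 mM glucose, no numeric limit stated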; note: reference of the scale not given here); conditions: rat INS-1E insulin secretion, at 10 µM, stronger effect = higher value
# [3] = growth inhibition of GSK3B-pretreated HCT116 cells – cell-based, CellTiter-Glo, 0.2 to 20 µM (AID 1117336;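 active = compounds lowering colon cancer cell viability after pretreatment blocking the GSK3B kinase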); conditions: HCT116 viability after GSK3B inhibitor, at 20 µM, stronger effect = higher value
# [4] = inhibition of endothelial tube formation, primary screen, imaging, VEGF stimulated, CD31 staining, tube area, NPC library (AID 1117340;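 active = compound that reduces growth-factor-driven endothelial tube area in a mixed cell culture, no cutoff stated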); conditions: VEGF-stimulated ADSC/ECFC co-culture, at 10 µM, stronger effect = higher value
# [5] = GLP1 release stimulators, primary, NCI-H716, NPC library (AID 1117341;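 active = compound raises GLP1 secretion from the human gut endocrine cells, with no numeric limit stated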; note: reference of the scale not given here); conditions: NCI-H716 cells, at 10 µM, stronger effect = higher value
# [6] = HCT116 colon cancer cell growth inhibition, primary screen, CellTiter-Glo luminescence, NPC library (AID 1117342;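 active = compounds that lower survival of HCT116 colon cancer cells in the luminescence readout, no numeric limit stated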); conditions: at 20 µM (top of the series)
# [7] = reduced SW480 viability measured with CellTiter-Glo, NPC library, primary (AID 1117343;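 active = compounds that lower viability of the colon cancer cells in the luminescence readout, with no numeric limit stated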); conditions: CellTiter-Glo luminescence; at 20 µM (top of the series)
# [8] = NPC library primary testing for decreased DLD-1 cell viability via CellTiter-Glo (AID 1117346;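 active = compounds that lower survival of DLD-1 colon cancer cells in the luminescence readout, no cutoff given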); conditions: DLD-1 viability, CellTiter-Glo luminescence; at 20 µM (top of the series)
Structure (SMILES),nuclear beta-catenin stimulation ([1]; at 10 µM),"nuclear beta-catenin stimulation ([1]; stimulation, at 2 µM)",insulin secretion stimulation [2],viability decrease [3],tube area decrease [4],GLP1 secretion stimulation [5],inhibition of viability [6],viability decrease (inhibition) [7],viability decrease (inhibition) [8]
O=C(Nc1ccc(Cl)c(Cl)c1)C1CC1,0.1% (inactive),0.9%,2.2% (inactive),25.6% (inactive),24.7% (inactive),-0.1% (inactive),43.4% (inactive),25.2% (inactive),9.7% (inactive)
O=C(O)CC(O)C(=O)O (configuration not stated),6% (inactive),0%,-0.5% (inactive),-6% (inactive),1.8% (inactive),1.3% (inactive),-8.5% (inactive),13.3% (inactive),-7.65% (inactive)
CCCCCCCC/C=C\CCCCCCCCN,-3.5% (inactive),2.6%,-0.6% (inactive),18.7% (inactive),90% (active),24.7% (active),33.8% (inactive),147% (active),106% (active)
Oc1cc(O)cc(O)c1,-0.5% (inactive),2.8%,-1.3% (inactive),-20.3% (inactive),-14.9% (inactive),-1.7% (inactive),-0.5% (inactive),21.1% (inactive),-3.4% (inactive)
CCc1oc2ccccc2c1C(=O)c1cc(I)c(O)c(I)c1,4.9% (inactive),0.4%,-1.6% (inactive),98.7% (active),108% (active),-3.6% (inactive),99% (active),101% (active),102% (active)
COc1cc(C(=O)N2CCCCCCC2)cc(OC)c1OC,0.9% (inactive),-1.2%,5% (inactive),-2.3% (inactive),-2.6% (inactive),2.6% (inactive),17.8% (inactive),-7.8% (inactive),7.8% (inactive)
CCOc1ncc(F)c(=O)[nH]1,-1% (inactive),-1.1%,2.9% (inactive),0.7% (inactive),0.1% (inactive),2.1% (inactive),2.4% (inactive),3% (inactive),-4.2% (inactive)
O=C(CCCN1CCN(c2ccc(F)cc2)CC1)NC1c2ccccc2CSc2ccccc21 (configuration not stated),1.8% (inactive),1.3%,-0.2% (inactive),53.5% (active),32.7% (inactive),3.7% (inactive),47.5% (inactive),27.4% (inactive),14.8% (inactive)
CCCCN(CCCC)C(C(N)=O)c1ccc(OC)cc1 (configuration not stated),0% (inactive),-1.4%,36.4% (active),-5.1% (inactive),6.6% (inactive),2.1% (inactive),30.2% (inactive),10.2% (inactive),2.6% (inactive)
CCCC(=O)Nc1ccc(O)c(C(C)=O)c1,1.7% (inactive),0.4%,3.1% (inactive),-4.4% (inactive),-7% (inactive),-3.4% (inactive),2.9% (inactive),-3.5% (inactive),2.6% (inactive)
O=C(c1cc(O)c(O)c(O)c1)c1ccc(O)c(O)c1O,1% (inactive),17.1%,6.1% (inactive),98.2% (active),8.9% (inactive),4.8% (inactive),69.7% (active),103% (active),58.6% (active)
NC[C@H]1O[C@H](O[C@@H]2[C@@H](O)[C@@H](O[C@H]3O[C@H](CO)[C@@H](O)[C@H](N)[C@@H]3O)[C@H](N)C[C@@H]2N)[C@H](O)[C@@H](O)[C@H]1O,-1.2% (inactive),-0.6%,-0.8% (inactive),-36.2% (inactive),-10.7% (inactive),-0.1% (inactive),-13.3% (inactive),-2.1% (inactive),-23.8% (inactive)
CN1CCN(N)CC1,1.1% (inactive),0.7%,1.5% (inactive),-1.2% (inactive),-7.3% (inactive),0.5% (inactive),0.1% (inactive),-13.8% (inactive),10.2% (inactive)
COc1ccc2c(c1)c(CC(=O)OC/C=C(\C)CC/C=C(\C)CCC=C(C)C)c(C)n2C(=O)c1ccc(Cl)cc1,2.2% (inactive),3%,2.1% (inactive),-16.7% (inactive),5.1% (inactive),-2.8% (inactive),4.5% (inactive),8.2% (inactive),-1.2% (inactive)
O=C(O)C(Cc1cc(I)c(O)c(I)c1)c1ccccc1 (configuration not stated),1.5% (inactive),0.8%,-0.6% (inactive),36.8% (inactive),-29.6% (inactive),-0.7% (inactive),40.4% (inactive),50.4% (active),14.4% (inactive)
O=C(O)CNC(=O)c1ccccc1I,-0.5% (inactive),1.7%,0.3% (inactive),16% (inactive),5.3% (inactive),0.7% (inactive),4.1% (inactive),10.4% (inactive),-17.7% (inactive)
CC(=O)Oc1ccc(C2(c3ccc(OC(C)=O)cc3)Oc3ccccc3NC2=O)cc1,54.6% (active),9.3%,19.9% (inactive),91.8% (active),106% (active),1.6% (inactive),83.3% (active),60.2% (active),52.2% (active)

Structure (SMILES),nuclear beta-catenin stimulation ([1]; at 10 µM),"nuclear beta-catenin stimulation ([1]; stimulation, at 2 µM)",insulin secretion stimulation [2],viability decrease [3],tube area decrease [4],GLP1 secretion stimulation [5],inhibition of viability [6],viability decrease (inhibition) [7],viability decrease (inhibition) [8]
COc1ccc2c(c1)CCCC2=O,1.5% (inactive),-0.1%,1.3% (inactive),5.2% (inactive),13.5% (inactive),0.1% (inactive),8.5% (inactive),-3.8% (inactive),-12% (inactive)
COc1ccc(S(=O)(=O)N2c3ccc(Cl)cc3[C@@](O)(c3ccccc3Cl)[C@H]2C(=O)N2CCC[C@@H]2C(N)=O)cc1OC,0.6% (inactive),-0.8%,2.35% (inactive),47.7% (inactive),-23.5% (inactive),-0.7% (inactive),34% (inactive),0.4% (inactive),4.6% (inactive)
Clc1ccccc1-c1nc(-c2ccncc2)no1,-0.3% (inactive),0.5%,-2.3% (inactive),3.6% (inactive),23.5% (inactive),-2.9% (inactive),18.1% (inactive),8.4% (inactive),-2.9% (inactive)
COc1cccc2c1C(=O)c1c(O)c3c(c(O)c1C2=O)C[C@@](O)(C(=O)CO)C[C@@H]3O[C@H]1C[C@H](N)[C@H](O[C@@H]2CCCCO2)[C@H](C)O1,26.6% (active),79.4%,0.2% (inactive),78.8% (active),-67.7% (active),-0.8% (inactive),66.5% (active),81% (active),76% (active)
CCOC(=O)C(=O)c1csc(NC=O)n1,-0.7% (inactive),-0.8%,2.4% (inactive),-15.5% (inactive),-9.4% (inactive),-2% (inactive),1.1% (inactive),-10.2% (inactive),7.8% (inactive)
CCOC(=O)OCC/C(SC(=O)OCC)=C(\C)N(C=O)Cc1cnc(C)nc1N,1.8% (inactive),0.3%,1.5% (inactive),2.5% (inactive),-11% (inactive),2.9% (inactive),-0.4% (inactive),-22.7% (inactive),-10.1% (inactive)
CC(C)(C)C(=O)OCOC(=O)C1N2C(=O)CC2S(=O)(=O)C1(C)C (configuration not stated),-1.1% (inactive),1%,1.4% (inactive),10.9% (inactive),-21.6% (inactive),-1.3% (inactive),-4.1% (inactive),-22.3% (inactive),4% (inactive)
Nc1ccncc1N,0.2% (inactive),0.5%,-0.7% (inactive),-2.2% (inactive),-31% (inactive),3.3% (inactive),3.4% (inactive),7.7% (inactive),6.9% (inactive)
OCc1ccc(Cl)cc1Cl,2.2% (inactive),0.6%,-2% (inactive),1.6% (inactive),13.7% (inactive),-5% (inactive),-2.7% (inactive),26.9% (inactive),13.2% (inactive)
CCOc1ccccc1O[C@H](c1ccccc1)[C@H]1CNCCO1,-0.4% (inactive),-2.9%,5.4% (inactive),-2.9% (inactive),-5.2% (inactive),0.6% (inactive),22.7% (inactive),6.2% (inactive),18.8% (inactive)
CC(C)(C)NCC(O)COc1ccc(NC(=O)NC2CCCCC2)cc1 (configuration not stated),1.2% (inactive),-0.1%,1.65% (inactive),-5.2% (inactive),9.5% (inactive),2% (inactive),-0.2% (inactive),-5.6% (inactive),-1.8% (inactive)
CC(O)COc1ccccc1 (configuration not stated),-0.1% (inactive),1.5%,-0.2% (inactive),-28.5% (inactive),11.1% (inactive),0.5% (inactive),-11.1% (inactive),-146% (inactive),-19.2% (inactive)
O[C@@H]1CO[C@H]2[C@@H]1OC[C@@H]2O,1% (inactive),1%,-2% (inactive),2.15% (inactive),16.5% (inactive),1.1% (inactive),-9.1% (inactive),51.8% (active),-4.4% (inactive)
O=[N+]([O-])c1ccc(Oc2ccc(N=C=S)cc2)cc1,36.7% (inactive),1.6%,-0.5% (inactive),97.7% (active),108% (active),-5% (inactive),98.9% (active),95.7% (active),100% (active)
O=c1[nH]c2ccccc2c(=O)n1CCCl,3.3% (inactive),1.4%,1.3% (inactive),41.6% (inactive),-18.9% (inactive),2.8% (inactive),30.4% (inactive),50.6% (active),20.2% (inactive)
O=C(NCCc1c[nH]c2ccccc12)c1cccnc1,1% (inactive),1.7%,-2.7% (inactive),6.55% (inactive),35.9% (inactive),0.6% (inactive),-5.5% (inactive),71.3% (active),-0.95% (inactive)
